High-throughput results: PubChem, National Center for Advancing Translational Sciences (NCATS)
DT40 TDP1 CPT – qHTS for Inhibitors of human tyrosyl-DNA phosphodiesterase 1 (TDP1): qHTS in cells in presence of CPT; Potency, µM (top dose mostly 46.2 µM), for the others: top-dose activity change, negative = growth inhibition, most hits filed as inhibitors; chicken DT40 Tdp1-/-;hTDP1 cells + 20 nM CPT, ATP luminescence, 48 h; 420,000 compounds, 12% hits; AID 686979, 2013; also: potency is read from the fitted curve at half-maximal effect; % is scaled to controls: 0 for no effect and ±100 for the full control effect; nearly all actives have a fitted effect of over 55% in size
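Chicken DT40 Tdp1-/- cells stably complemented with human TDP1 were seeded at 400 cells/well in medium containing 20 nM camptothecin, exposed to pin-transferred compounds, and grown at 37 °C for at least 48 hr. Viability was read as ATP luminescence.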
DT40 TDP1 no CPT – qHTS for Inhibitors of human tyrosyl-DNA phosphodiesterase 1 (TDP1): qHTS in cells in absence of CPT; 420,000 compounds, 15% hits; DT40 Tdp1-/- hTDP1 cells, no CPT, ATP luminescence, 48 h; AID 686978, 2013; Potency, µM (doses to about 46.2 µM), for the others: at the top dose activity change, negative = growth inhibition, usual class: inhibitors; also: potency is read from the fitted curve at half-maximal effect; % is scaled to controls: 0 for no effect and ±100 for the full control effect; nearly all actives have a fitted effect of over 55% in size
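No-CPT arm: Tdp1-/-;hTDP1 DT40 cells (400/well) plus compounds, incubated ≥48 hr at 37 °C. Readout CellTiter-Glo luminescence.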
TGFb inhibitor – qHTS for Inhibitors of TGF-b; HepG2 CAGA-GFP TGF-b/SMAD3 reporter, GFP fluorescence, 18 h; TGF-beta stimulated, 500 pg/mL final; Potency, µM (highest dose often 46.1 µM), for the others: at the top dose activity, negative = inhibition, usual class: inhibitors; 410,000 compounds, 1.2% hits; also: potency is read from the fitted curve at half-maximal effect; % is scaled to controls: 0 for no effect and ±100 for the full control effect; nearly all actives have a fitted effect of over 65% in size
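HEPG2 CAGA-GFP, 1000 cells/well; 2 h settle, 37 C; cpd via pin tool; TGF-b 500 pg/mL final; 18 h, 37 C; GFP imaging ex488/em500-530; %Activity normalised to -TGF-b and +DMSO controls; CRC fit, curve class.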
S-ASM inh – Inhibitors of Secretory Acid Sphingomyelinase (S-ASM): qHTS; Potency, µM (doses to about 57.5 µM), inactives show at the top dose activity change, negative = inhibition, actives largely listed as inhibitors; Sphingomyelin phosphodiesterase (Homo sapiens), P17405; placental ASM, HMU-PC fluorogenic substrate, 60 min; 340,000 compounds, 0.006% hits; AID 504937, 2011; also: potency is read from the fitted curve at half-maximal effect
Target sequence (P17405 47-631 limits assumed): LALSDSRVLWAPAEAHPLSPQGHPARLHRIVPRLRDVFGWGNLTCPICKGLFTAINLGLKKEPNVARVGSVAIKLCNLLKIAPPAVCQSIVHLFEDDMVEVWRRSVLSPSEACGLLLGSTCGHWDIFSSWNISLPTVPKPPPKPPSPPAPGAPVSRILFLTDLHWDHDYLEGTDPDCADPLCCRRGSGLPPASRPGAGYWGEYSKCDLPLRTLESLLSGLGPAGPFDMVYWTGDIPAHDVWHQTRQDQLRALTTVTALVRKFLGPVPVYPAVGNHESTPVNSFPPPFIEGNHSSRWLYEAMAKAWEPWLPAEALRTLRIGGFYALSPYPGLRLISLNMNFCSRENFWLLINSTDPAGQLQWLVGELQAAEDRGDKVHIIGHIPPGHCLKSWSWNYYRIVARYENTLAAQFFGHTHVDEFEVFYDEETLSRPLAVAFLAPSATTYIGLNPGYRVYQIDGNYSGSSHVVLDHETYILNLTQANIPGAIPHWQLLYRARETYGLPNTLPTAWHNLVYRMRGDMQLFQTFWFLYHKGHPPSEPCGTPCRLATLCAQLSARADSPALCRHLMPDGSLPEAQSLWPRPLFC
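Fluorescence read-out (Ex 386 nm, Em 447 nm) after stopping the reaction at pH 10. Enzyme: ASM from human placenta; substrate HMU-PC0, 9 uM final; 60 min, 37 °C. Compound preincubation 10 min, ambient temperature.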
IL1B secr inh – qHTS for Inhibitors of Inflammasome Signaling: IL-1-beta AlphaLISA Primary Screen; activity change, % at 57.5 µM; 360,000 compounds, 4.7% hits; THP-1 LPS/ATP IL-1B secretion, AlphaLISA, 16 h; hits give low values; in the data active = activity change below about -50%; inconclusive = mostly about -30% to -49%; also: % is scaled to controls: 0 for no effect and ±100 for the full control effect
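Secreted IL-1B measured by AlphaLISA bead assay after 16 h compound exposure of THP-1 cells; compounds (final up to 57.5 uM) added 1 h before LPS (250 ng/mL) and ATP (1.25 mM) stimulation; lower signal means less secretion.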
HepG2 tox – qHTS for Inhibitors of TGF-b: Cytotox Counterscreen | HepG2 CAGA-GFP viability, ATP luminescence, 18 h | Potency, µM (highest dose often 46.1 µM), for the others: at the top dose activity change, negative = cytotoxicity, hits mostly cytotoxic | 410,000 compounds, 0.76% hits | AID 588856, 2011; also: potency is read from the fitted curve at half-maximal effect
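CellTiter-Glo luminescence gave cytotoxicity after 18 hours at 37 degrees C. The cells were HepG2 CAGA-GFP in 1% FBS DMEM, stimulated with 500 pg/mL TGF-beta after compound addition. %Activity was normalised to no-cell wells (complete cell-killing) and DMSO (no toxicity), and curves were fitted and classified.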
Numbers without * were called inactive; ? = inconclusive; . = no result shown. Hits are enriched below; roughly 19% of the tested compounds scored in any of these assays. Unless noted, calls follow the shape of the dose curve; as a rule, active = well fitted curve in the direction sought with a large enough effect; inconclusive = small, poorly fitted or top-dose-only effect, or another doubt; inactive = no such curve, though single readings can be large; an effect the other way counts as inactive or inconclusive.

SMILES	DT40 TDP1 CPT	DT40 TDP1 no CPT	TGFb inhibitor	S-ASM inh	IL1B secr inh	HepG2 tox
COc1ccc(NC(=O)Nc2ccc3c(c2)C(=O)N([C@H](C)CO)C[C@H](C)[C@@H](CN(C)Cc2ccc(Cl)c(Cl)c2)OCCCC[C@@H](C)O3)cc1	-17%	16µM*	-2%	.	?	1%
CC1C(=O)OC2O[C@]3(C)CC[C@H]4C(C)CCC1[C@]24OO3 (stereo partly specified)	7.3µM*	1.2µM*	.	.	.	.
CCN1CCN(C(=O)Cc2coc3ccc4ccccc4c23)CC1	?	-11%	3%	0%	-17	-27%
COc1ccc(CCNC2CCCCC2)cc1OC	16%	11%	4%	-2%	0	-14%
COc1ccc(C2/C=C\CN(C(=O)Oc3ccccc3)CC(=O)N2Cc2ccc(F)cc2)cc1 (stereo unspecified)	21µM*	?	?	?	40	-31%
Cc1cnc(SCc2ccccn2)nc1C1CCCN(C(=O)c2ccc(-c3ccccc3F)cc2)C1 (stereo unspecified)	?	23µM*	.	.	.	.
COc1ccc(CNC(=O)Cn2c(=O)oc3cc(S(=O)(=O)N4CCCCCC4)ccc32)cc1	13µM*	16µM*	-2%	.	.	-36%
CC(=O)OC1CC[C@@]2(C)C3CC(=O)[C@]4(C)C(C(C)=O)=CCC4C3CC[C@H]2C1 (stereo partly specified)	-4%	?	.	.	.	.
C[C@H](N)C(=O)c1ccccc1	-10%	-14%	.	.	.	.
CC(C)NCC(O)c1ccccc1Cl (stereo unspecified)	16%	-2%	.	.	.	.
CC(C)C(=O)Nc1ccc(S(=O)(=O)N2CC3CC(C2)c2cccc(=O)n2C3)cc1 (stereo unspecified)	-5%	-17%	1%	6%	0	1%
CCOC(=O)c1c(-n2c(C)cc(C=C3C(=O)NC(=S)NC3=O)c2C)sc2c1CCCC2	23µM*	18µM*	?	-8%	-110*	-47%
Cc1ccc(S(=O)(=O)N(C)C[C@@H]2Oc3ncc(Br)cc3C(=O)N([C@H](C)CO)C[C@H]2C)cc1	?	9.2µM*	13%	.	22	-3%
CC[C@@]1(C(=O)OC)N[C@H](CN(C)C(=O)c2ccc(C(C)(C)C)cc2)[C@@H]2C(=O)N(Cc3ccccc3)C(=O)[C@@H]21	?	16µM*	-3%	-1%	-20	-4%
CCC1(c2ccc(C)cc2)C(=O)NC(=S)NC1=O	6%	2%	1%	.	-10	1%
CCOc1cc(-c2c(C#N)c(=O)[nH]c3c2c(C)nn3-c2ccc(F)cc2)ccc1O	-13%	-15%	?	14%	11	-12%
CC1CC[C@@]2(OC1)OC1C(O)C3C4CC[C@H]5CC(O[C@@H]6O[C@@H](CO)[C@H](OC7OC(CO)C(O)C(OC8OCC(O)C(O)[C@H]8O)[C@@H]7O[C@@H]7OC(CO)[C@H](O)[C@@H](O[C@@H]8OC(CO)C(O)C(O)C8O)C7O)C(O)C6O)C(O)C[C@]5(C)C4CC[C@]3(C)C1C2C (stereo partly specified)	2.3µM*	1.3µM*	.	.	.	.
CC(C)CCCC(C)C1CCC2C3C(=O)C=C4CC(O)CC[C@@]4(C)C3CC[C@@]12C (stereo partly specified)	-14%	-28%	.	.	.	.
C[C@H](CCC(=O)O)[C@H]1CC[C@H]2[C@@H]3C(=O)C[C@@H]4CC(=O)CC[C@]4(C)[C@H]3CC(=O)[C@]12C	?	-10%	3%	2%	-1	3%
CC(C)(C)n1nnnc1C(c1cc2ccccc2o1)N1CCC2(CC1)C(=O)NCN2c1ccccc1 (stereo unspecified)	?	?	?	.	-25	3%
